Measurements as given in PubChem BioAssay.
Active and inactive are the calls of the source. Unless noted, no rule for the calls is given here.

Assays:
[1] = resazurin metabolic signal in HepG2 cells – cell-based, resazurin fluorescence, 24 h, PK04 Diversity Set, profiling panel (AID 1172); conditions: HepG2 viability, higher = more signal
[2] = budding yeast growth changes without added modifier – OD600, strain BY4716, 24 h, basal condition, primary screen (AID 1173); conditions: S. cerevisiae BY4716 growth, OD600, 24 h; higher = more signal, called active from +8 up or from −8 down
[3] = viability profiling in MM1S myeloma cells – cell-based, resazurin fluorescence, basal, 24 h, PK04 Diversity Set, profiling panel (AID 1174); conditions: higher = more signal, called active from +8 up or from −8 down;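 also: MM1S multiple myeloma cell line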
[4] = target: Dihydroorotate dehydrogenase (quinone), mitochondrial (Plasmodium falciparum (isolate 3D7)) (UniProt Q08210); test: inhibition of P. falciparum DHODH – biochemical, C-terminal His tag, absorbance 600 nm, primary screen (AID 1175); conditions: PfDHODH enzyme, DCIP absorbance 600 nm; higher = more signal, called active from +8 up or from −8 down;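 also: recombinant parasite enzyme with a five histidine tag at its C terminus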
Sequence of Dihydroorotate dehydrogenase (quinone), mitochondrial (Plasmodium falciparum (isolate 3D7)) (Q08210 whole entry, looked up): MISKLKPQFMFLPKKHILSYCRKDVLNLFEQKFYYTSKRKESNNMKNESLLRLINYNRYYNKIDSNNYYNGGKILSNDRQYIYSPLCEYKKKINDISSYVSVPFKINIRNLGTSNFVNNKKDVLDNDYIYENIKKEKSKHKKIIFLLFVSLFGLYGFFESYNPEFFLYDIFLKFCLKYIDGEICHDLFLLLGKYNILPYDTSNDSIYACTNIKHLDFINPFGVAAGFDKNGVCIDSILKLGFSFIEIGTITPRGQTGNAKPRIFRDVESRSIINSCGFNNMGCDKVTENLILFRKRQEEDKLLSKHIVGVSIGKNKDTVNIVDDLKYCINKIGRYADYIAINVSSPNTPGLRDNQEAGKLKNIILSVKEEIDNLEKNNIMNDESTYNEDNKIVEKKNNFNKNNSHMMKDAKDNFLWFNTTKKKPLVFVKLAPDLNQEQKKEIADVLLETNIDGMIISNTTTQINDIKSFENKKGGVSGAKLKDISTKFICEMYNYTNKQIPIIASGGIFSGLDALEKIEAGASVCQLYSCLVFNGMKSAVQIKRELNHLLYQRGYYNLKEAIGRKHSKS

[5] = inhibition of PAO1 biofilm formation – strain PAO1, LB-PBS medium, absorbance 600 nm, primary screen (AID 1176); conditions: P. aeruginosa PAO1 growth/biofilm, A600, 12 h; higher = more signal
[6] = growth modulation of vineyard yeast isolate – strain RM11-1a, OD600, basal, 24 h, primary screen (AID 1177);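 also: cultures grown under basal conditions with no added stressor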; conditions: S. cerevisiae RM11-1a growth, OD600, 24 h; higher = more signal, called active from +8 up or from −8 down
[7] = growth of efflux-deficient E. coli DRC39 – strain DRC39, OD650, 24 h, E. coli filamentation inducers, primary screen (AID 1178);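 also: growth measured as culture turbidity by optical density at 650 nm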; conditions: E. coli DRC39 acrAB, higher = more signal, called active from +8 up or from −8 down
[8] = growth of efflux-deficient E. coli DRC39 – strain DRC39, OD650, 48 h, E. coli filamentation inducers, primary screen (AID 1179);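 also: screen aims at cell division blockers that make cells filament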; conditions: E. coli DRC39 delta-acrAB growth, higher = more signal, called active from +8 up or from −8 down
[9] = viability profiling in RPMI8226 myeloma cells – cell-based, resazurin fluorescence, basal, 24 h, PK04 Diversity Set, profiling panel (AID 1180); conditions: higher = more signal;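 also: RPMI8826 multiple myeloma cell line at 5000 cells per well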
[10] = target: E3 ubiquitin-protein ligase XIAP (Homo sapiens) (UniProt P98170); test: small molecules binding XIAP protein – biophysical, small-molecule microarray, fluorescence 635 nm, primary screen (AID 1181); conditions: higher = more signal;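 also: score merges 667 nm emission and signal to noise over triplicate slides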
Sequence of E3 ubiquitin-protein ligase XIAP (Homo sapiens) (P98170 whole entry, looked up, the tested form may be a part): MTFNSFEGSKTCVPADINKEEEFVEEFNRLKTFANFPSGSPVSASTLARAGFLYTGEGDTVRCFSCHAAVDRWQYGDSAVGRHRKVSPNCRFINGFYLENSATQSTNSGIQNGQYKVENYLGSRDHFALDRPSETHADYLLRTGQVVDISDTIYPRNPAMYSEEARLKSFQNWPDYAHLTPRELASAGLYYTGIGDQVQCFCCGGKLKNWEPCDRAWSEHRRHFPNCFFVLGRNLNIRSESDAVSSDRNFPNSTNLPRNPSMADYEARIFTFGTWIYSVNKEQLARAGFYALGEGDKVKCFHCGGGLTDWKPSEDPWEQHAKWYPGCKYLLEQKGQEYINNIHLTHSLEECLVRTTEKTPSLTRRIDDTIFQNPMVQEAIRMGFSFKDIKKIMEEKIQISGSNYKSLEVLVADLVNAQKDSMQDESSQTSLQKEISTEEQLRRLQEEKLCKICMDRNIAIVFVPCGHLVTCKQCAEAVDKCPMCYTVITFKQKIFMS

[11] = system: XIP peptide (Xip251-270) binding; test: XIP fragment 251-270 binding compounds – biochemical, small-molecule microarray, fluorescence 635/667 nm, 0.1 µg/mL protein, primary screen (AID 1182); conditions: fluorescent protein binding, 635 nm, higher = more signal, called active from +8 up or from −8 down
XIP peptide (Xip251-270) = test: compounds binding XIP fragment 251-270 – biochemical, small-molecule microarray, fluorescence 635/667 nm, 0.5 µg/mL protein, primary screen (AID 1183); conditions: fluorescence 635 nm, higher = more signal
[12] = blood-stage malaria parasite viability loss – strain 3D7, DAPI fluorescence, 100 nL, primary screen (AID 1184);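 also: parasites grown inside human red blood cells in medium with human serum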; conditions: P. falciparum 3D7 growth, 3 d, higher = more signal
[13] = target: Homeobox protein Hox-A13 (Mus musculus) (UniProt Q62424); test: disruptors of Hoxa13 oligonucleotide interaction – biochemical, fluorescence polarization, labeled oligonucleotide, primary screen (AID 1185); conditions: Hoxa13:DNA binding, 15 min, higher = more signal, called active from +8 up or from −8 down
Sequence of Homeobox protein Hox-A13 (Mus musculus) (Q62424 whole entry, looked up): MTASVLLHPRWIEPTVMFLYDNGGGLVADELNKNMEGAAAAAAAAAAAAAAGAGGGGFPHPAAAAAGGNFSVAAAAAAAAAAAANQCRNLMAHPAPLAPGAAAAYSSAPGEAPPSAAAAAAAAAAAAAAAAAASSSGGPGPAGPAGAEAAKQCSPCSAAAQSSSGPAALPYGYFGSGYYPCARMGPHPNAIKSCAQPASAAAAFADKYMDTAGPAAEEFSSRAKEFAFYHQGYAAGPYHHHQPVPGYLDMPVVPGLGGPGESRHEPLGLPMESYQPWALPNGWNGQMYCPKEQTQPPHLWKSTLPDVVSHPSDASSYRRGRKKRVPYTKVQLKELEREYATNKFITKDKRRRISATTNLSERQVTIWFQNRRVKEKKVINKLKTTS

[14] = blockers of DNA damage checkpoint Chk1 activation – imaging, HeLa, hydroxyurea, phospho-Chk1 antibody, percent positive cells, primary screen (AID 1186); conditions: hydroxyurea-induced phospho-Chk1 immunofluorescence imaging, higher = more signal
[15] = blockers of DNA damage checkpoint Chk1 activation – imaging, HeLa, hydroxyurea, phospho-Chk1 nuclear intensity, primary screen (AID 1187); conditions: hydroxyurea-induced phospho-Chk1 immunofluorescence imaging, higher = more signal

Compound | z-score [1] | z-score [2] | z-score [3] | composite z-score [4] | z-score [5] | z-score [6] | z-score [7] | z-score [8] | z-score [9] | composite z-score [10] | composite z-score [11] | composite z-score (XIP peptide (Xip251-270)) | z-score [12] | z-score [13] | z-score [14] | z-score [15]
CCOC(=O)C1=CC[C@@H](c2ccccc2)N(S(=O)(=O)c2ccc(C)cc2)[C@H]1c1ccc(CC)cc1 | 0.963 | 1.82 (inactive) | -0.342 (inactive) | 0.207 (inactive) | 0.806 (inactive) | 1.25 (inactive) | -0.692 (inactive) | 0.629 (inactive) | -0.224 | -0.11 | -0.223 (inactive) | 0.487 | -1.89 | 0.868 (inactive) | -0.0619 (inactive) | -0.606 (inactive)
CO[C@H]1O[C@H](CO)[C@@H](OC(=O)Nc2cccc(F)c2)[C@H](OC(=O)Nc2ccccc2)[C@H]1OC(=O)Nc1ccccc1 | -2.71 | 0.311 (inactive) | -4.75 (inactive) | -0.599 (inactive) | -0.261 (inactive) | 1.77 (inactive) | 1.11 (inactive) | 0.194 (inactive) | -4.5 | 0.072 | 0.879 (inactive) | 0.882 | -2.38 | -5.97 (inactive) | -0.357 (inactive) | 0.161 (inactive)
Cc1ccc([C@H]2C(C(=O)O)=CCN2S(=O)(=O)c2ccc(C)cc2)cc1 | -0.585 | 0.292 (inactive) | -0.81 (inactive) | -0.381 (inactive) | -0.088 (inactive) | -0.114 (inactive) | -0.429 (inactive) | -0.392 (inactive) | -0.325 | 0.296 | -0.609 (inactive) | 0.66 | 0.546 | -2.98 (inactive) | 0.586 (inactive) | -0.222 (inactive)
NCCCCCNC(=O)[C@H]1C[C@H]2C(=O)N3CCC[C@H]3C(=O)N2[C@H]1c1ccc(O)cc1 | -0.0962 | -0.0403 (inactive) | -0.225 (inactive) | -0.572 (inactive) | 0.174 (inactive) | -0.835 (inactive) | -0.363 (inactive) | -0.39 (inactive) | -0.485 | 0.247 | 0.705 (inactive) | 0.718 | -0.0006 | -2.09 (inactive) | -0.15 (inactive) | -0.265 (inactive)
C=C(CCCC)C(=O)CC[C@H](OC(=O)c1cccnc1)c1ccc(OCCO)cc1 | -0.91 | -0.329 (inactive) | -3.27 (inactive) | -0.816 (inactive) | 1.09 (inactive) | 1.32 (inactive) | -0.911 (inactive) | -0.855 (inactive) | -3.01 | 0.0322 | 0.0908 (inactive) | -0.543 | -2.96 | -5.21 (inactive) | 0.457 (inactive) | 0.433 (inactive)
O=C1C2C=CC(C(O)c3ccc(F)cc3)N(Nc3ccc([N+](=O)[O-])cc3)C2C(=O)N1c1ccccc1 (centres undefined) | 0.349 | 0.579 (inactive) | -0.115 (inactive) | -0.0421 (inactive) | 0.862 (inactive) | -0.228 (inactive) | -1.47 (inactive) | -0.639 (inactive) | -0.152 | 0.135 | 0.224 (inactive) | 0.942 | -0.255 | -4.16 (inactive) | 0.137 (inactive) | 0.653 (inactive)
O=C1[C@@]23C=C(Br)[C@H](C[C@@H]2COC3)[C@]12CO2 | -0.845 | -10.2 (active) | -0.874 (inactive) | -1.91 (inactive) | 0.732 (inactive) | -0.384 (inactive) | -0.0135 (inactive) | -0.0637 (inactive) | -0.741 | -0.105 | -0.0125 (inactive) | -1.48 | 1.81 | -7.3 (inactive) | 0.825 (inactive) | 0.343 (inactive)
COc1ccc([Si](C)(C)[C@H]2[C@H](CCn3cc([C@H](O)c4ccccc4)nn3)O[C@@]3(C(=O)N(C)c4ccccc43)[C@@H]2C)cc1 | 0.894 | 0.0785 (inactive) | -0.722 (inactive) | -0.778 (inactive) | 0.92 (inactive) | 1.01 (inactive) | 0.445 (inactive) | 0.416 (inactive) | -0.568 | 0.393 | 0.014 (inactive) | -0.325 | -1.52 | -6.41 (inactive) | -0.179 (inactive) | 0.36 (inactive)
COC(=O)[C@@]1(Cc2ccccc2)[C@H]2c3cc(C(=O)N(C)C)n(CCc4c[nH]c5ccc(O)cc45)c3C[C@H]2CN1C(=O)c1ccccc1 | 0.236 | 0.412 (inactive) | -1.18 (inactive) | -0.568 (inactive) | 1.07 (inactive) | -0.438 (inactive) | 0.117 (inactive) | 0.29 (inactive) | -1.27 | -0.0261 | 1.44 (inactive) | 0.818 | -1.59 | -5.16 (inactive) | -0.996 (inactive) | -0.844 (inactive)
